Screens from PubChem.
Compounds with a hit are over-represented: about 19% of the library has one in this group of screens.
TGFb SMAD3 inh = blocks TGF-b signaling; HepG2 CAGA-GFP TGF-b/SMAD3 reporter, GFP fluorescence, 18 h; TGF-beta stimulated, 500 pg/mL final; Potency, µM (titrated, usually from 46.1 µM), hits mostly inhibitors; 1.2% of 410,000 active; also: nearly all actives have a fitted effect of over 65% in size
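Inhibition of TGF-beta-driven CAGA-GFP reporter expression in HEPG2 cells is measured by cellular GFP fluorescence after 18 h stimulation with 500 pg/mL recombinant TGF-beta in 1% FBS medium at 37 degrees C.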
IL1B secr inh = blocks inflammasome-driven IL-1 beta release; 4.7% of 360,000 active; THP-1 LPS/ATP IL-1B secretion, AlphaLISA, 16 h; stronger effect = lower value; activity change, % at 57.5 µM; in the data active = activity change below about -50%; inconclusive = mostly about -30% to -49%
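THP-1 cells pretreated 1 hr with compounds (up to 57.5 uM final), then stimulated with LPS (250 ng/mL final) plus ATP (1.25 mM final); secreted IL-1B measured by AlphaLISA after 16 hr, decreased signal indicating inhibition.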
DT40 TDP1 CPT = growth inhibition of DT40 Tdp1-/-;hTDP1 cells with camptothecin (screen for TDP1 inhibitors); chicken DT40 Tdp1-/-;hTDP1 cells + 20 nM CPT, ATP luminescence, 48 h; Potency, µM (series often up to 46.2 µM), actives largely listed as inhibitors; 12% of 420,000 active; also: nearly all actives have a fitted effect of over 55% in size
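Chicken DT40 Tdp1-/- cells stably complemented with human TDP1 were seeded at 400 cells/well in medium containing 20 nM camptothecin, exposed to pin-transferred compounds, and grown at 37 °C for at least 48 hr. Viability was read as ATP luminescence.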
TDP1 inh = blocks human tyrosyl-DNA phosphodiesterase 1. recombinant TDP1, AlphaScreen DNA substrate cleavage. Q9NUW8. 0.28% of 350,000 active. Potency, µM (titrated, usually from 130 µM), hits mostly inhibitors; also: nearly all actives have a fitted effect of over 40% in size
Target sequence (Q9NUW8 whole entry, looked up): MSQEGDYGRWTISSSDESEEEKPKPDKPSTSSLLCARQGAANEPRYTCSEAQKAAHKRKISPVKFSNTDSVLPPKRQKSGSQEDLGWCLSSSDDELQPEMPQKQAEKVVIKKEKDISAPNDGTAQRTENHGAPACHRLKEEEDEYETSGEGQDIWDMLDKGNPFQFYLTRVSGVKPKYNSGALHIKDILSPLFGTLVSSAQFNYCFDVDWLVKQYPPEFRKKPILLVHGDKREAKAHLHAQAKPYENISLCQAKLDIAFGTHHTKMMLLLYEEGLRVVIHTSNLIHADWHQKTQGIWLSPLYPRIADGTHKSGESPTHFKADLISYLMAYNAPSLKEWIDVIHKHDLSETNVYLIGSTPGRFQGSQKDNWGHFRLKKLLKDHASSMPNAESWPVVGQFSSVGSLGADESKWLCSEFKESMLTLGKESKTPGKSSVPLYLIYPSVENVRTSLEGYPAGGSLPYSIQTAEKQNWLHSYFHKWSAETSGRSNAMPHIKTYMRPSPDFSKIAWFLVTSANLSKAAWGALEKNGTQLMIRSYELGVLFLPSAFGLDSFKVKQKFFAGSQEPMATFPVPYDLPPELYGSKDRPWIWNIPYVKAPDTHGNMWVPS
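AlphaScreen read-out: signal falls as enzyme removes the 3' tyrosine-FITC from a 5'-biotinylated DNA oligo (15 nM, 5 min, RT). Enzyme was E. coli-made recombinant Tdp1 at 1 nM, exposed to compound for 15 min beforehand; beads 10 ug/ml, 10 min.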
DT40 TDP1 no CPT = qHTS for Inhibitors of human tyrosyl-DNA phosphodiesterase 1 (TDP1): qHTS in cells in absence of CPT. 15% of 420,000 active. AID 686978, 2013. DT40 Tdp1-/- hTDP1 cells, no CPT, ATP luminescence, 48 h. Potency, µM (doses to about 46.2 µM), usual class: inhibitors; also: nearly all actives have a fitted effect of over 55% in size
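DT40 Tdp1-/-;hTDP1 cells, no CPT (DMSO vehicle only), 400 cells/well; compounds pin-transferred; ≥48 hr, 37 °C; CellTiter-Glo 30 min RT dark, luminescence read.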
HepG2 viability = kills HepG2 cells in TGF-b inhibitor counter-screen; 0.76% of 410,000 active; Potency, µM (top dose mostly 46.1 µM), hits mostly cytotoxic; HepG2 CAGA-GFP viability, ATP luminescence, 18 h
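HepG2 CAGA-GFP cells (1000/well, DMEM with 1% FBS) received compound, then TGF-beta at 500 pg/mL final, and were incubated 18 hours at 37 degrees C. Viability was read by CellTiter-Glo luminescence. Media-only wells were set as complete cell-killing and DMSO as no toxicity.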
A number is an active result; n = inactive; u = inconclusive; x = no result shown; [ ] = dose if it differs, or a comment. Unless noted, calls follow the shape of the dose curve; as a rule, active = well fitted curve in the direction sought with a large enough effect; inconclusive = small, poorly fitted or top-dose-only effect, or another doubt; inactive = no such curve, though single readings can be large; an effect the other way counts as inactive or inconclusive.

SMILES	TGFb SMAD3 inh	IL1B secr inh	DT40 TDP1 CPT	TDP1 inh	DT40 TDP1 no CPT	HepG2 viability
CCOC(=O)c1c(C)[nH]c(C)c1S(=O)(=O)N1CCN(c2ccc([N+](=O)[O-])cc2)CC1	n	n	u	n	13µM	n
O=C(Nc1ccc(Cl)cc1)OCCN1CCN(Cc2ccccc2)CCC1=O	x	x	x	n	x	x
COc1cccc(NC(=O)CSC2=Nc3ccccc3C3=NC(CC(=O)NCCc4ccccc4)C(=O)N23)c1 (stereo not given)	u	x	n	n	n	n
COc1ccc(C(=O)NC(=S)NNC(=O)c2cnccn2)cc1OC	n	n	u	n	u	n
Cc1ccc(C)c2[nH]c(=O)c(CN(Cc3nnnn3C3CCCCC3)CC3CCCO3)cc12 (stereo not given)	u	u	15µM	n	23µM	n
CCC1=C(c2ccc(C)cc2)S(=O)(=O)N=C1N1CCC(C(=O)Nc2ccccc2C(=O)OC)CC1	u	x	u	n	18µM	n
CCC(C)[C@H](NC(=O)[C@@H]1Cc2c([nH]c3ccccc23)C2c3ccccc3C(=O)N21)C(=O)N1CCC[C@@H]1C(=O)O (stereo not given in full)	n	n	n	x	n	n
COc1cccc(CNC(=O)CN2CCC(c3nc4ccc(C)cc4[nH]3)CC2)c1	n	-61	u	n	u	n
CCOCCc1nn2c(=O)cc(COC(=O)c3ccccc3NC(=O)c3ccc(C)cc3)nc2s1	n	x	n	n	n	n
CCc1ccc(-n2c(=O)c3c4c(sc3n(CC(=O)NC(C)CC)c2=O)CCCC4)cc1 (stereo not given)	n	x	n	n	n	n
O=S(=O)(c1cccs1)N1CCN(CCOc2ccc(Cl)cc2)CC1	u	-59	u	n	u	n
C/C(=N\NC(=O)c1nnn(-c2nonc2N)c1CN(C)c1ccccc1)c1cccc(O)c1	n	n	u	n	n	n
COC(=O)CC1COc2ccccc2N1S(=O)(=O)c1ccc(OC)cc1 (stereo not given)	n	n	3.7µM	x	5.2µM	n
CCCc1nn2c(=O)cc(COC(=O)CNC(=O)COc3ccc(C)cc3)nc2s1	u	x	n	n	n	n
Cc1onc(-c2ccccc2Cl)c1C(=O)NCC1CCCO1 (stereo not given)	n	n	n	n	n	n
CC(=O)Nc1ccc(CN2CCN(CCC(C)C)C(CCO)C2)cc1 (stereo not given)	n	n	n	x	n	n
COc1ccccc1NC(=O)CN1CCC(c2nc3ccc(C)cc3[nH]2)CC1	n	n	n	n	n	n
CC(NCc1ccc(N(C)C)cc1)C1CC2CCC1C2 (stereo not given)	n	-61	u	n	u	n
CNc1cc(F)nc(F)n1	n	n	18µM	n	16µM	n
COc1ccc(C(=O)Nc2ccc3ccccc3n2)c(OC)c1OC	n	-76	u	n	u	n
Cn1cc(CNC(=O)c2cc(COc3ccc4c(c3)CCCC4)on2)cn1	n	n	u	n	15µM	n
O=C(NCC1CCCO1)c1ccccc1 (stereo not given)	n	n	n	n	n	n
CCc1ccccc1N(CC)C(=O)CCc1nc(-c2ccc(C)cc2)no1	u	u	23µM	n	23µM	n
O=C(Nc1ccc(Oc2ccccc2)nc1)C1CCCCN1Cc1ccc(OCCO)cc1 (stereo not given)	n	n	n	n	n	n
COc1cccc(C(=O)N(Cc2nc(-c3ccc(C)cc3)no2)C(C)C)c1	n	n	18.4µM	n	u	n
SMILES	TGFb SMAD3 inh	IL1B secr inh	DT40 TDP1 CPT	TDP1 inh	DT40 TDP1 no CPT	HepG2 viability
Clc1ccc2nc(N3CCNCC3)nc(-c3ccccc3)c2c1	u	-94.7	18.4µM	n	9.2µM	12.6µM
CN1CCN(c2nc(Nc3ccc(F)cc3)nc(Nc3ccc(F)cc3)n2)CC1	u	-56	21µM	x	u	13µM
N#Cc1cccc(Nc2ncnc3c2cnn3-c2cccc(Cl)c2)c1	n	x	u	n	23.1µM	n
Cc1cccc(N2CCN(Cc3nnc(-c4ccc5c(c4)OCO5)o3)CC2)c1C	n	x	n	n[12.3 µM]	n	n
CCc1ccc(NC(=O)Cn2c(=O)n(CCCC(=O)NCc3ccc4c(c3)OCO4)c(=O)c3ccccc32)cc1	n	x	20.6µM	n	u	n
Nc1nc(-c2ccc3ccccc3c2)cs1	n	-67	n	n	n	n
CCN(CCCNC(=O)c1cc2cc3ccc(OC)cc3nc2s1)c1ccccc1	n	x	16.4µM	x	20.6µM	n
CCc1ccc(NC(=O)[C@H](Cc2ccccc2)NC(=O)C2CCN(C(=O)[C@@H](N)CC(C)C)CC2)cc1	n	n	u	x	u	n
CCN1C(=O)[C@H]2[C@@H](c3ccc(-c4ccc(OC)cc4)cc3)N[C@@](C)(C(=O)OC)[C@H]2C1=O	n	n	u	n	u	n
Cc1ccc(C(=O)NCc2ccccc2)cc1NC(=O)c1nsc2ccccc12	u	x	u	n	16µM	n
C/C(=N\Nc1cc(C)nc(-c2ccccc2O)n1)c1ccccc1O	n	n	n	n	13µM	n
COc1ccc(-c2noc(CN(C(=O)c3ccc(C)cc3C)C(C)C)n2)cc1	u	x	23.1µM	n	14.6µM	n
Cc1nc(SCC(=O)N2CCCC2=O)c2c(C)c(C)sc2n1	n	n	u	x	u	n
Cc1cc2c(cc1S(=O)(=O)Nc1cccc(C(F)(F)F)c1)OCCN2C	3.55µM	x	n	n	u	n
COc1ccc(Br)cc1-c1noc(-c2ccccc2F)n1	n	n	n	n	n	n
Cc1ccc(/C=N\NC(=O)C2CN(S(=O)(=O)c3ccccc3)CCN2S(=O)(=O)c2ccccc2)cc1 (stereo not given)	n	n	u	n	18.4µM	n
Cn1c(=O)c(C(=O)NNC(=O)c2cccc(Cl)c2)c(O)c2ccccc21	u	u	18µM	n	13µM	n
O=C(NC(=S)Nc1ccccn1)c1ccco1	u	n	13µM	n	u	n
Cc1cc(=O)oc2ccc(OCC(=O)N(Cc3ccc(F)cc3)Cc3ccco3)cc12	n	-61.7	23.1µM	x	u	n
COc1ccccc1NC(=O)N1CCc2[nH]c3ccc(Cl)cc3c2C1	n	x	21µM	n	u	n
Cc1ccc(C(=O)Nc2ccc3c(c2)n(C)c(=O)c(=O)n3C)cc1	n	x	u	n	u	n
CC[C@H]1OC(=O)[C@H](C)[C@@H](O[C@H]2C[C@@](C)(OC)[C@@H](O)[C@H](C)O2)[C@H](C)[C@@H](O[C@@H]2O[C@H](C)C[C@H](N(C)C)[C@H]2O)[C@](C)(O)C[C@@H](C)[C@@H]2N[C@@H](COCCOC)O[C@@H]([C@H]2C)[C@]1(C)O	x	x	n	x	n	x
Cc1ccc2nc(N(CCCN(C)C)C(=O)c3cc4ccccc4oc3=O)sc2c1	n	-51	n	n	u	n
COc1ccc(OC)c(S(=O)(=O)NCC(=O)NC2CCCc3ccccc32)c1 (stereo not given)	n	n	n	n	n	n
COc1cccc2c1C(=O)c1c(O)c3c(c(O)c1C2=O)CC(O)(C(C)=O)CC3OC1CC(O)C(O)C(C)O1 (stereo not given)	n	-103	1.2µM	x	0.82µM	n
CCCN(CCC)S(=O)(=O)c1ccc(NC(=O)c2cc(C(=O)OC)cc([N+](=O)[O-])c2)cc1	n	n	23µM	n	26µM	n
